For one test, the target named is PUM1 PUF domain R4-SCS (Homo sapiens, UniProt Q14671 828-1176, N971S;H972C;Q975S). Kind of test: yeast three-hybrid, YBZ-1, SC-Leu-His + 0.5 mM 3-AT, 4 days. The following applies: tags: N-Gal4 AD-HA kept; label: inside an RPR1-promoter hybrid RNA with tandem MS2 sites; ssRNA. In a few lines: (§1)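 Pumilio-1 PUF domain libraries, randomized at the three base-contacting residues of each repeat, were co-expressed with matching RNA elements from a centromeric plasmid in strain YBZ-1, which carries a LexA–MS2 coat fusion and a HIS3 reporter. Transformants grew for four days on SC-Leu (input) or on SC-Leu-His + 0.5 mM 3-AT (selection), and the repeat regions were PCR-amplified and Illumina-sequenced. The interaction score is the log change in variant frequency from input to selection. That logarithm is base 2, with a pseudocount of 1 where a variant was absent.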
As to “GGCUAGAACUAGUGGAUCCCCCGGCGCCCGGCGGCUCGAGCCCGGGUAAGUGUAUAUAGUCUGCAUGCCGCCGGGCGCCAUGCCUGCAGGUCGACUCUAGAAAACAUG”, the binding signal is 1.72 log2 enrichment (interaction score).
Regarding “GGCUAGAACUAGUGGAUCCCCCGGCGCCCGGCGGCUCGAGCCCGGGUAAGUGUAAAUAGUCUGCAUGCCGCCGGGCGCCAUGCCUGCAGGUCGACUCUAGAAAACAUG”, the binding signal is 2.13 log2 enrichment (interaction score).
Still for that read-out and setting: the figure for “GGCUAGAACUAGUGGAUCCCCCGGCGCCCGGCGGCUCGAGCCCGGGUAAGUGUACAUAGUCUGCAUGCCGCCGGGCGCCAUGCCUGCAGGUCGACUCUAGAAAACAUG” is 0.74 log2 enrichment (interaction score).

For the next test, the target named is PUM1 PUF domain R5-MRE (Homo sapiens, UniProt Q14671 828-1176, C1007M;Q1011E). The description is as above. The following applies: tags: N-Gal4 AD-HA kept; label: inside an RPR1-promoter hybrid RNA with tandem MS2 sites; ssRNA. In outline: as §1
As to “GGCUAGAACUAGUGGAUCCCCCGGCGCCCGGCGGCUCGAGCCCGGGUAAGUGUAAAUAGUCUGCAUGCCGCCGGGCGCCAUGCCUGCAGGUCGACUCUAGAAAACAUG”, the binding signal is 1.14 log2 enrichment (interaction score).
Take “GGCUAGAACUAGUGGAUCCCCCGGCGCCCGGCGGCUCGAGCCCGGGUAAGUGUUAAUAGUCUGCAUGCCGCCGGGCGCCAUGCCUGCAGGUCGACUCUAGAAAACAUG”: the binding signal was 0.96 log2 enrichment (interaction score).
Take “GGCUAGAACUAGUGGAUCCCCCGGCGCCCGGCGGCUCGAGCCCGGGUAAGUGUGAAUAGUCUGCAUGCCGCCGGGCGCCAUGCCUGCAGGUCGACUCUAGAAAACAUG”: the binding signal is 2.77 log2 enrichment (interaction score).

The record behind these values is paper PMC8384837, “Expanding the binding specificity for RNA recognition by a PUF domain”.
